Measurements: paper PMC4336329 (PLoS ONE, 2015)
Screen size: about 310,000 compounds; about 14,000 (4.5%) showed an effect of 50% or more. The effect is printed as a negative number. For the sample, strong results were picked, then their nearest neighbours and some compounds at random.

molecular target: human ether-à-go-go-related gene (hERG) potassium channel (human, UniProt Q12809); experiment: primary screen, population patch clamp on CHO cells stably expressing hERG; higher = less effect of the substance
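Also: peak tail current of the secondary pulse compared with the same well before compound.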

human ether-à-go-go-related gene (hERG) potassium channel, sequence (Q12809 whole entry, looked up): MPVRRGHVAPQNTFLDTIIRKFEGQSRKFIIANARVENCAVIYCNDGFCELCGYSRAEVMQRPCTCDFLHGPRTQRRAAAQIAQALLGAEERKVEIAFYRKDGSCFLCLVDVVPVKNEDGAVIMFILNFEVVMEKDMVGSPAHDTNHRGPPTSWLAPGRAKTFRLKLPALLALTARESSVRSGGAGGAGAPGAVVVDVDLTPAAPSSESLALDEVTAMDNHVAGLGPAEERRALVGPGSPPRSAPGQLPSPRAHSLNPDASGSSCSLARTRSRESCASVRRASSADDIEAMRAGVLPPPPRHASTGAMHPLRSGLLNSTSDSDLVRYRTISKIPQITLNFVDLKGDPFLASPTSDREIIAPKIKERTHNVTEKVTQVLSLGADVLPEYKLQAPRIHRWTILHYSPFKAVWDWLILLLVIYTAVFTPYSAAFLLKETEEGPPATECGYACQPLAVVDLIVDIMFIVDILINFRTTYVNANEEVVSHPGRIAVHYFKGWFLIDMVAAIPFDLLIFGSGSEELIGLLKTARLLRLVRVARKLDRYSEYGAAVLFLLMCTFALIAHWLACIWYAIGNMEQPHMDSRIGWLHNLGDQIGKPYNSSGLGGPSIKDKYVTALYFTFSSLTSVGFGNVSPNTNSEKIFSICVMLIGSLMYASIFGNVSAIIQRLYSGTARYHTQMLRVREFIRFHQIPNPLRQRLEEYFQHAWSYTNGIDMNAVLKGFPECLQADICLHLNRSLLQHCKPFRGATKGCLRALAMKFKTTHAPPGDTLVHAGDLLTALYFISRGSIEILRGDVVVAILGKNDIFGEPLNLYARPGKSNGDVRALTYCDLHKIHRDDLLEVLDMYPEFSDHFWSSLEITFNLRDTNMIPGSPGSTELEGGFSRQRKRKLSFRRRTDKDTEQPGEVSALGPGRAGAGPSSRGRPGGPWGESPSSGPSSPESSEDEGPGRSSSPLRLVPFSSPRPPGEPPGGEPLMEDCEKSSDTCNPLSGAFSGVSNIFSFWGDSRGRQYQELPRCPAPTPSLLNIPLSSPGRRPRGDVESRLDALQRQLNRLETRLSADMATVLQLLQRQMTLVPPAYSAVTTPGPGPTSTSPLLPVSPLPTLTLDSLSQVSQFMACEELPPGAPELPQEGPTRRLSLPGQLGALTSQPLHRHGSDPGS

Structure (SMILES) | hERG current change (%, negative = inhibition) at 10uM [%]
CN1C(=S)SC(/[N+]([O-])=C\c2ccccc2)C1(C)C (centres unmarked) | -15.4
CCn1nc(C)cc1C(=O)N1CCCC(C(=O)c2ccc(OC)cc2C)C1 (centres unmarked) | 3.32
Cc1nc2cc(C(=O)O)ccc2n1C1CCCCC1 | 7.52
CCn1c(SCC(=O)N2c3ccccc3CC2C)nnc1-c1ccco1 (centres unmarked) | -17.6
O=C(N/C(=C/c1cccc([N+](=O)[O-])c1)C(=O)N1CCCCC1)c1ccco1 | -2.24
O=C1CCCC2=C1C(Cc1ccccc1)C1=C(CCCC1=O)O2 | -3.32
NNC(=O)CCN1CCN(Cc2ccccc2)CC1 | 17
COc1ccc(C(=O)C[n+]2ccc3c(c2)nnn3-c2ccccc2)cc1.[Br-] | -60.5
CCc1cccc(C)c1NC(=O)COC(=O)Cc1ccsc1 | 10.4
Cn1c(=O)[nH]c(=O)c2c1nc(Br)n2CCCCSc1nc2ccccc2o1 | -55.6
CCCn1[nH]cc(SC)c(=O)c1=O | -5.83
Cc1ccc(CNc2nc3ccccc3n3cnnc23)cc1 | -6.53
O=C(c1ccc(Cl)cc1)C1CCCN(Cc2cccn2-c2cccnc2)C1 (centres unmarked) | -42
COc1ccc2[n-]c(S(=O)Cc3ncc(C)c(OC)c3C)nc2c1.COc1ccc2[n-]c(S(=O)Cc3ncc(C)c(OC)c3C)nc2c1.[Mg+2] (centres unmarked) [49665950] | 16.3
COc1ccc(Cn2c(-c3ccc(OC)cc3)nc3ccccc32)cc1 | -36.9
CCOC(=O)c1c(C)nsc1NCc1ccccc1 | 5.94
CC1CCN(c2nc(NCc3ccco3)nc(N)c2[N+](=O)[O-])CC1 | -11.9
Cc1ccc2[nH]c3c(=O)n(CC(=O)NCc4ccco4)ncc3c2c1 | 21.9
CC(=O)c1cccc(NS(=O)(=O)c2cc3c(cc2C)N(C(C)=O)CCO3)c1 | 14.3
O=C(CN1CCN(c2ccccc2O)CC1)NC(c1ccccc1)c1ccccc1 | -22.7
O=C(CCc1c[nH]c2ccccc12)N/N=C/c1ccc2c(c1)OCO2 | 6.33
COc1ccc(-c2cc3ccccc3n2CC(O)CN2CCN(CCO)CC2)cc1 (centres unmarked) | -29.9
O=C(COC(=O)c1ccc(F)cc1F)NCCNC(=O)COC(=O)c1ccc(F)cc1F | 16.8

Structure (SMILES) | hERG current change (%, negative = inhibition) at 10uM [%]
CC1(C)O[C@@H]2[C@H](O1)[C@@H](COS(=O)(=O)[O-])O[C@H]2n1cnc2c(N)ncnc21.[K+] | 15.7
COCCSc1ccccc1C(=O)Nc1cc([N+](=O)[O-])ccc1OC | -28.8
CCOc1ccccc1NC(C)C(=O)Nc1cc(C(F)(F)F)ccc1N1CCOCC1 (centres unmarked) | -6.23
CN1CCN(CC(=O)NC23CC4CC(CC(C4)C2)C3)CC1.Cl | 4.19
CC1(c2ccc(OC(F)F)cc2)NC(=O)N(CC(=O)Nc2ccc(OC(F)F)cc2)C1=O (centres unmarked) | -94.9
COC(=O)N/N=C/c1cn(CCOc2ccc(OC)cc2)c2ccccc12 | 16.8
CC1CCCCC1NC(=O)CC1Oc2ccccc2NC1=O (centres unmarked) | 0.244
O=C(c1ccco1)N1CCN(Cc2cn[nH]c2-c2cccc3ccccc23)CC1 | -29.1
O=C1C=C(c2cccc(CO)c2)C[C@@H](c2ccc(Cl)cc2)C1 | -54.5
CC1(C)CC(=O)C2=C(C1)Oc1ncn(Cc3ccco3)c(=N)c1C2c1ccccc1 (centres unmarked) | -60.8
COCCCNC(=O)Cn1cnc2sc(C)c(S(=O)(=O)N3CC(C)CC(C)C3)c2c1=O (centres unmarked) | -0.637
CCCCNC(=O)c1nn2cc(Br)cnc2c1Br | -62.3
OCCC1CN(Cc2ccc(F)cc2Cl)CCN1CCc1ccccc1 (centres unmarked) | -67.4
CCOC(=O)CN1C(=O)S/C(=C/c2ccc(N3CCCCC3)o2)C1=O | 13.1
CN(C)S(=O)(=O)c1ccc(N2CCCC2)c(C(=O)N2CCN(S(=O)(=O)c3cccc(F)c3)CC2)c1 | -10.7
C#CCN(C(=O)c1ccc(OC2CCN(Cc3ccccn3)CC2)cc1)C1CCCCC1 | -39.6
Cc1ccc(C(=O)N2CCN(C)CC2)cc1S(=O)(=O)N1CCCCCC1 | -25.9
CN(C)S(=O)(=O)c1ccc(N2CCCC2)c(C(=O)Nc2cccc(F)c2)c1 | 0.224
O=C(COC(=O)c1cnccn1)NCc1ccc(Cl)cc1 | -3.54
S=C(Nc1ccc2cn[nH]c2c1)Nc1ccccc1Cl | -4.68
Cc1ccc(-c2nnc(N3CCN(C(=O)c4cccs4)CC3)c3ccccc23)cc1 | -65.4
COc1ccc(N2CCN(C(=O)CSc3ccccc3N)CC2)cc1 | 3.07
Cc1csc(N2CCCC2c2nc3cc(C(F)(F)F)ccc3n2CCOCCO)n1 (centres unmarked) | -69.1

Structure (SMILES) | hERG current change (%, negative = inhibition) at 10uM [%]
Cc1ccc2c(CN3CCN(C(=O)c4ccco4)CC3)cc(=O)oc2c1C | -48.6
CCCCNC(=S)Nc1ccc(F)cc1 | 20.6
COc1cc(C(=O)CSc2nncn2C)cc(OC)c1OC | 6.63
CCN1CCN(c2cc(C)c3cc(NC(=O)c4ccncc4)ccc3n2)CC1 | -21.4
Cc1nc2ncnn2c(C)c1CCC(=O)NCc1ccco1 | -6.62
COCCN=c1scc(-c2ccccc2)n1/N=C/c1c[nH]c2ccccc12 | 18.7
Cc1cc(Nc2cccc([N+](=O)[O-])c2)c2ccccc2n1 | -76.9
CCCN(Cc1ccccc1)C(=S)Nc1ccc(OC(F)F)cc1 | -41
O=C(c1ccc(Cl)c(S(=O)(=O)N2CCOCC2)c1)N1CCN(Cc2ccccc2)CC1 | -25.3
CC1=NN(c2cccc(F)c2)C(=O)/C1=C/c1ccc(N(C)C)cc1 | 6.38
O=C(Nc1c2c(nn1-c1ccc(Cl)cc1)CS(=O)(=O)C2)C1CC1 | -26.8
COc1cc(CN2CCN(Cc3ccc(SC)cc3)CC2)cc(OC)c1O.O=C(O)C(=O)O | -67.9
Cc1cc(NCCN2CCOCC2)n2c(nc3ccccc32)c1C#N | -6.09
CCn1c(SCC(=O)Nc2ncc(C(F)(F)F)cc2Cl)nnc1-c1cccc(C)c1 | -69.9
O=C1CCc2cc(S(=O)(=O)NC3CCCCC3)ccc2N1 | -19.3
CCOc1ncccc1C(=O)OCc1csc(CC(=O)Nc2ccccc2C)n1 | 0.199
Cc1ccc(-c2cnc(NC(=O)CCC(=O)N3CCCCC3)n2C)cc1 | -6.45
Cc1cc(C)nc(NC(N)=NCCc2c[nH]c3ccccc23)n1 | 11.6
COc1ccc(N2CCN(C(=O)c3cc4c(=O)n(Cc5ccccc5)ccc4nc3C)CC2)cc1 | -55.2
Cc1cc(S(=O)(=O)n2cnc3cc([N+](=O)[O-])ccc32)ccc1Cl | -2.69
CCOc1ccc(OCC)c(S(=O)(=O)N2CCC(C)CC2)c1 | -29.4
Cc1cccc(N2CCN(C(=O)Cn3nc(C)n4cccc4c3=O)CC2C)c1 (centres unmarked) | 1.19
Cc1cc(OCC(=O)N2CCCC2)ccc1Cl | -0.71

Structure (SMILES) | hERG current change (%, negative = inhibition) at 10uM [%]
Cc1ccc(OCC(O)CNCc2ccc(F)cc2)cc1 (centres unmarked) | -40.5
O=C(O)C(=O)O.O=[N+]([O-])c1ccc(OCCCCN2CCc3ccccc3C2)cc1 | -76.3
O=C(C1=C[C@@H](c2csc3ccccc23)C[C@@H](OCc2ccc(CO)cc2)O1)N1CCN(Cc2ccc3c(c2)OCO3)CC1 | 1.69
COc1ccc(-c2cc3ccccc3n2CC(O)CNCCO)cc1.O=C(O)C(=O)O (centres unmarked) | 3.61
O=C(NCCc1ccccc1)c1ccc(Cl)c([N+](=O)[O-])c1 | -27.2
COc1ccc(S(=O)(=O)N2CCN(CC(=O)Nc3cccc(OC)c3)CC2)cc1 | -31.4
COc1ccc(CNC(=O)C2(CC3CC(c4ccccc4)=NO3)CCN(C(=O)C3(C)CC3)CC2)cc1 (centres unmarked) | -67
COC(=O)c1cc2c(cc1NC(=O)CSCCc1ccccn1)OCO2 | 7.82
Cc1c(N=N/C(C(=O)Nc2ccccc2)=C(/O)c2ccccc2)c(=O)n(-c2ccccc2)n1C | 8.85
CCN1C(=NCC(C)C)N[C@@H](CCc2ccccc2)[C@H](C(=O)NCC(C)C)[C@H]1C | -16.2
O=C(Nn1c(-c2ccc(Br)cc2)nc2ccccc2c1=O)c1ccncc1 | 20.2
CCN(CC)CCNC(=O)c1ccc(NC(=O)Cc2ccsc2)cc1 | 15.6
O=C(NC1CCCCC1)N1CCN(c2ccc([N+](=O)[O-])cc2)CC1 | -92.4
Cc1ccc(C(c2nnnn2CC2CCCO2)N2CCN(C(=O)c3ccco3)CC2)cc1 (centres unmarked) | -4.13
CCOC(=O)N1CCN(c2ccc([N+](=O)[O-])cc2)CC1 | -59.4
CCOC(=O)n1c(=O)n(C)c2ccc(Br)cc21 | -7.75
CC(=O)c1ccc(NC(=O)c2ccc3c(=O)n4c(nc3c2)CCCCC4)cc1 | -5.23
CCOc1ccc(N2CC(C(=O)Nc3ccccc3F)CC2=O)cc1 (centres unmarked) | -13.5
CNCCC(Oc1ccccc1OC)c1ccccc1.Cl (centres unmarked) | -53.5
O=C(C/C=N/OCc1ccc(Cl)cc1Cl)c1ccccc1 | -6.79
